Source: PubChem BioAssay AID1159580 (chemical genetic matrix, 2015)
Screen size: about 5,500 compounds; about 2,000 (36%) were called active. Inconclusive results (about 18%) are left out. Cut-off read from the data, not from the text of the source: active = normalized growth mostly below about 0.91 (no sharp cut-off); inconclusive = no clear call, values can overlap the other calls; inactive = mostly above about 0.92. The list shows a part of the results.

Experiment: chemical genetic growth profiling, strain panel (AID 1159580);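 note: tested at 20 µM; growth read once vehicle control cultures reached saturation at 30 °C; 1 = growth at the plate median or of vehicle wells; lower values mean less growth of the strain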
Conditions: S. cerevisiae deletion strains, growth OD

Measured: normalized growth

CN(CCOc1ccc(C[C@H](Nc2ccccc2C(=O)c2ccccc2)C(=O)O)cc1)c1ccccn1
inactive: locus YAL013W, strain DEP1, active compounds read low 0.992 | locus YAL040C, strain CLN3, active compounds read low 1.09 | locus YCL061C, strain MRC1 (second series), active compounds read low 0.999 | locus YDR363W, strain ESC2, active compounds read low 0.994 | locus YER002W, strain NOP16, active compounds read low 1 | locus YGR078C, strain PAC10, active compounds read low 1.02 | locus YMR263W, strain SAP30, active compounds read low 1 | locus YMR307W, strain GAS1, active compounds read low 0.996 | locus YNL175C, strain NOP13, active compounds read low 1 | locus YNL197C, strain WHI3, active compounds read low 0.994 | locus YNL224C, strain SQS1, active compounds read low 0.992 | locus YOR083W, strain WHI5 (second series), active compounds read low 1.1 | locus YPL055C, strain LGE1, active compounds read low 1
